Where “and” joins values, the source holds several entries; their conditions need not be identical. Equal values may be shown once. Results filed as inconclusive are left out. Calls of active or inactive are those of the source. Calls follow the shape of the dose curve; as a rule, active = well fitted curve in the direction sought with a large enough effect; inconclusive = small, poorly fitted or top-dose-only effect, or another doubt; inactive = no such curve, though single readings can be large; an effect the other way counts as inactive or inconclusive.
Legend:
[1] = biological target: Rap guanine nucleotide exchange factor 3 (Homo sapiens) (UniProt O95398); assay: Confirmatory qHTS for agonist of cAMP-regulated guanine nucleotide exchange factor 3 (EPAC1) (AID 1645881);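 also: EPAC1 catalysed release of BODIPY-GDP from Rap1B seen as fluorescence loss; 100% = effect of cAMP agonist control; nearly all actives have a fitted effect of over 75% in size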
Chain of Rap guanine nucleotide exchange factor 3 (Homo sapiens) (O95398 whole entry, looked up): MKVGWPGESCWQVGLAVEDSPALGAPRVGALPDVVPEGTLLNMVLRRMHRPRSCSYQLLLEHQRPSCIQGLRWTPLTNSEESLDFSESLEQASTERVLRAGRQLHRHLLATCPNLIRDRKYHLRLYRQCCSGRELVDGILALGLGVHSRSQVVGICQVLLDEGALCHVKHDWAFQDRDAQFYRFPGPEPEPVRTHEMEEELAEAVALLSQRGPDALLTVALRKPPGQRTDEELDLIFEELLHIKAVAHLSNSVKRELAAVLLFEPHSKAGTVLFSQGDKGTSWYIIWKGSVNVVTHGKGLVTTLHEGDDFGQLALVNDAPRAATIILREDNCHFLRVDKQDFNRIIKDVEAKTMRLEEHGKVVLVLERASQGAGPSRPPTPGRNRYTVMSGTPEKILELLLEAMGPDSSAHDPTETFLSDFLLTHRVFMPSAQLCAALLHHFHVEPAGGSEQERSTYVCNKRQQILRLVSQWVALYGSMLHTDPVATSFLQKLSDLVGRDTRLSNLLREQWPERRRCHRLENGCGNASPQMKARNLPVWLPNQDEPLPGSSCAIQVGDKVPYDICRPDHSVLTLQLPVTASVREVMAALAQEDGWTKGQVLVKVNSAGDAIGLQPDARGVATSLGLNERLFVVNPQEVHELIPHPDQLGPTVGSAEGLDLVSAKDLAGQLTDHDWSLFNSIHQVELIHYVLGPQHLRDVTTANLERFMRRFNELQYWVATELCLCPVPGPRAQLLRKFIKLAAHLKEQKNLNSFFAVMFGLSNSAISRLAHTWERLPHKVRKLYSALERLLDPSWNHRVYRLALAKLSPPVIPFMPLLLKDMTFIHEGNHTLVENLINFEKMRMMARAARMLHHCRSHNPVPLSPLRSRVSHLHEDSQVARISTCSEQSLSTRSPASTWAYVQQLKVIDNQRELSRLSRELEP

[2] = biological target: Rap guanine nucleotide exchange factor 4 (Homo sapiens) (UniProt Q8WZA2); assay: Confirmatory qHTS for agonist of cAMP-regulated guanine nucleotide exchange factor 4 (EPAC2) (AID 1645884);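 also: nucleotide exchange releases bodipy-GDP from Rap1 and this lowers its fluorescence; % is scaled to controls: 0 for no effect and ±100 for the full control effect; nearly all actives have a fitted effect of over 65% in size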
Chain of Rap guanine nucleotide exchange factor 4 (Homo sapiens) (Q8WZA2 whole entry, looked up): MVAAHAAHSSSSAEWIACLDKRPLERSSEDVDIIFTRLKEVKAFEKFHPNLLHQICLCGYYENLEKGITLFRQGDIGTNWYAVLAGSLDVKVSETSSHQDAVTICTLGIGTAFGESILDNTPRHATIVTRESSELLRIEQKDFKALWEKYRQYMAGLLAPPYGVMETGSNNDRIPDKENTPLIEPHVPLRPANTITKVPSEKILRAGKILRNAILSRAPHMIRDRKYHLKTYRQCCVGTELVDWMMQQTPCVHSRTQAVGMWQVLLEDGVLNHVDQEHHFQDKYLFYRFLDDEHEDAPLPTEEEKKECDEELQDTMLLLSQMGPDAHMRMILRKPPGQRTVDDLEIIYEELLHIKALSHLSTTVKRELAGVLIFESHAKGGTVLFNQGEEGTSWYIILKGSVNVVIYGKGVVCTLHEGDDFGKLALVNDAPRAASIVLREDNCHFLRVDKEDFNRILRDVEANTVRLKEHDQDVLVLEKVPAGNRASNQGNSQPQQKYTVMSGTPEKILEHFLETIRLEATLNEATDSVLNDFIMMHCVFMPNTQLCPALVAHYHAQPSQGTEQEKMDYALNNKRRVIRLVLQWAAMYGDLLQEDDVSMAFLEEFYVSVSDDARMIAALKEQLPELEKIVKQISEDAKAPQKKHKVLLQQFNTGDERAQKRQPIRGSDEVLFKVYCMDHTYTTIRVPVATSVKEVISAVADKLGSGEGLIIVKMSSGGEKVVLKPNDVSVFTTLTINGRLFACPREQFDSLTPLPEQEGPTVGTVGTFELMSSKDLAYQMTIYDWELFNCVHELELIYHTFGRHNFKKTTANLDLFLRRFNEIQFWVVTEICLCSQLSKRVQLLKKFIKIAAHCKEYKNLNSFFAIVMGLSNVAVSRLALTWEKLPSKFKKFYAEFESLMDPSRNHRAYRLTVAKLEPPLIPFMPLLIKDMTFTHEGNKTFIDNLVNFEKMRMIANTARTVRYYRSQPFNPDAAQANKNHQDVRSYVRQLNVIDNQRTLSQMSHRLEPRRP

[3] = biological target: Rap guanine nucleotide exchange factor 4 (Homo sapiens) (UniProt Q8WZA2); assay: Confirmatory qHTS for antagonist of cAMP-regulated guanine nucleotide exchange factor 4 (EPAC2) (AID 1645885); also: nearly all actives have a fitted effect of over 25% in size; also: potency is read from the fitted curve at half-maximal effect; as to activity change, negative = inhibition: % is scaled to controls: 0 for no effect and ±100 for the full control effect
[4] = biological target: Rap guanine nucleotide exchange factor 3 (Homo sapiens) (UniProt O95398); assay: Counterscreen qHTS for antagonist of cAMP-regulated guanine nucleotide exchange factor 3 (EPAC1) (AID 1645888);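 also: fluorescence loss as bound BODIPY-GDP is released from Rap1B; % of control where 0% means no effect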
Outline: (§1)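 Measured: fluorescence of BODIPY-GDP bound to Rap1B, which falls as exchange proceeds. Conditions include 50 uM competing GDP, 5 and 30 min reads, and a later cAMP challenge for antagonist detection.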

[5] = biological target: Rap guanine nucleotide exchange factor 3 (Homo sapiens) (UniProt O95398); assay: Counterscreen qHTS for agonist of cAMP-regulated guanine nucleotide exchange factor 3 (EPAC1) (AID 1645889); also: nearly all actives have a fitted effect of over 40% in size; also: potency is read from the fitted curve at half-maximal effect; as to activation: % of control where 0% means no effect
Outline: as §1

CCN1CCc2c(sc(-n3cccc3)c2C(C)NC(=O)Nc2ccc(C(=O)OC)cc2)C1 (stereo not given)
inactive: Potency [1] | Potency [2] | Potency [3] | Potency [4] | Potency [5]

O=S(=O)(NCCC1=CCCCC1)c1ccc(OC(F)(F)F)cc1
inactive: Potency [1] | activation [2] -1.46% [at 17.1 µM, percent relative to cAMP agonist control] | Potency [3] | activity change, negative = inhibition [4] -5.33% [at 30.8 µM] | activation [5] 3.2% [at 30.8 µM]

COc1ccc(-c2csc(C(C)(O)c3ccccc3)n2)cc1 (stereo not given)
inactive: Potency [1] | activation [2] 5.7% [at 17.1 µM, percent relative to cAMP agonist control] | Potency [3] | activity change, negative = inhibition [4] 8.72% [at 30.8 µM] | activation [5] 23.4% [at 30.8 µM]

CCOc1cc(/C=C(/C#N)c2ccc(Cl)cc2)cc(Cl)c1OCC(=O)O
inactive: Potency [1] | activation [2] 3.22% [at 17.1 µM, percent relative to cAMP agonist control] | Potency [3] | activity change, negative = inhibition [4] -8.72% [at 30.8 µM] | activation [5] 10.8% [at 30.8 µM]

COc1cc(/C=C2/C(=O)NN(c3cccc(Cl)c3)C2=O)cc(OC)c1O
inactive: Potency [1] | activation [2] 11.7% [at 17.1 µM, percent relative to cAMP agonist control] | Potency [3] | activity change, negative = inhibition [4] -0.0912% [at 30.8 µM] | activation [5] 4.51% [at 30.8 µM]

COc1ccc(C(=O)c2nccc3ccccc23)cc1
inactive: Potency [1] | Potency [2] | Potency [3] | Potency [4] | Potency [5]

Cc1nn(CCc2nn[nH]n2)c2nc(-c3ccc(Br)cc3)cc(C(F)(F)F)c12
inactive: Potency [1] | Potency [2] | Potency [3] | Potency [4] | Potency [5]

Cc1nn(-c2ccc(F)cc2)c(-n2cccc2)c1C(=O)N1CCN(c2ccc(F)cc2)CC1
inactive: Potency [1] | Potency [2] | outcome [3] inactive [at 12.7 µM] | Potency [4] | Potency [5]

Cc1ccc(-c2nn(-c3ccccc3)cc2C=C2SC(=S)N(CCS(=O)(=O)O)C2=O)cc1
inactive: Potency [1] | activation [2] 6.87% [at 17.1 µM, percent relative to cAMP agonist control] | Potency [3] | activity change, negative = inhibition [4] -16.5% [at 30.8 µM] | activation [5] 28% [at 30.8 µM]

CC(C)(C)c1ccc(Cn2nnc3c(=O)[nH]c(C4CCN(C(=O)Cc5cccs5)CC4)nc32)cc1
inactive: Potency [1] | Potency [2] | Potency [3] | Potency [4] | Potency [5]

CCOc1cccc(CNc2ccc(O)cc2)c1OCc1ccccc1Cl
inactive: Potency [1] | Potency [2] | Potency [3] | Potency [4]
active: Potency [5] 44.7 nM and 79.4 µM

O=Nc1c(O)c2ccccc2c2ccccc12
inactive: Potency [1] | activation [2] 0.886% [at 17.1 µM, percent relative to cAMP agonist control] | Potency [3] | activity change, negative = inhibition [4] -4.76% [at 30.8 µM] | activation [5] 24.1% [at 30.8 µM]

Cc1cccc(C)c1-n1cccc1/C=C1\SC(=S)N(c2cccc(C(=O)O)c2)C1=O
inactive: Potency [1] | Potency [2] | Potency [3] | Potency [4] | Potency [5]

CCOc1ncccc1C(=O)OC(C)C(=O)Nc1ccc(Cl)cn1 (stereo not given)
active: Potency [3] 0.213 µM
inactive: Potency [1] | activation [2] 7.63% [at 17.1 µM, percent relative to cAMP agonist control] | activity change, negative = inhibition [4] -16.3% [at 30.8 µM] | activation [5] 15.5% [at 30.8 µM]

Cc1cc(Cl)ccc1OC(C)C(=O)Nc1ccc(C(=O)Nc2ccccc2C(=O)O)cc1 (stereo not given)
inactive: Potency [1] | Potency [2] | Potency [3] | Potency [4] | Potency [5]

C=CCc1ccccc1OCc1nc2ccccc2n1CC
inactive: Potency [1] | Potency [2] | Potency [3] | Potency [4] | Potency [5]

CCOc1ccccc1Cn1c(=O)oc2ccc(C)cc21
inactive: Potency [1] | Potency [2] | Potency [3] | Potency [4] | Potency [5]

Cc1[nH]c2ccc(C(=O)OC(C)C(=O)N(C)c3ccccc3)cc2c1C (stereo not given)
inactive: Potency [1] | Potency [2] | Potency [3] | Potency [4] | Potency [5]

COc1ccc(/C=C2/SC(=O)N(CCC(=O)Nc3ccc(S(=O)(=O)Nc4nccs4)cc3)C2=O)cc1
inactive: Potency [1] | Potency [2] | Potency [3] | Potency [4] | Potency [5]

CCCN1C(=O)c2ccccc2NC1c1ccc(OC)c(CSc2ccccn2)c1 (stereo not given)
inactive: Potency [1] | Potency [2] | Potency [3] | Potency [4] | Potency [5]

CCOc1cccc(-c2c(C(=O)N/N=C/c3cccs3)nnn2-c2nonc2N)c1
inactive: Potency [1] | activation [2] 2.81% [at 17.1 µM, percent relative to cAMP agonist control] | Potency [3] | activity change, negative = inhibition [4] 15% [at 30.8 µM]
active: Potency [5] 10 µM

N#CC1=C(N)Oc2cc(N)ccc2C1c1ccc(Cl)cc1 (stereo not given)
active: Potency [3] 47.8 µM
inactive: Potency [1] | Potency [2] | Potency [4] | Potency [5]

Cc1oc2c(cc(NS(=O)(=O)c3ccc(F)cc3)c3ccccc32)c1C(=O)O
active: Potency [3] 75.7 µM
inactive: Potency [1] | Potency [2] | Potency [4] | Potency [5]

CC(=Cc1ccccc1)C=C1SC(=S)N(CCCC(=O)Nc2ccc(C(=O)O)cc2)C1=O
inactive: Potency [1] | Potency [2] | Potency [3] | Potency [4] | Potency [5]

O=C(c1ccc2c(c1)CCCC2)N1CCN(c2nc3ccc(F)cc3s2)CC1
inactive: Potency [1] | Potency [2] | Potency [3] | Potency [4] | Potency [5]

C#Cc1ccc([C@@H]2C=C(C(=O)NCc3ccccc3)O[C@H](OCc3ccc(CO)cc3)C2)cc1
inactive: Potency [1] | Potency [2] | Potency [3] | Potency [4] | Potency [5]

CC(C)(C)NC(=O)COC(=O)c1c2c(nc3ccccc13)CCC2
inactive: Potency [1] | activation [2] 2.28% [at 17.1 µM, percent relative to cAMP agonist control] | Potency [3] | activity change, negative = inhibition [4] -10.2% [at 30.8 µM] | activation [5] 16.3% [at 30.8 µM]

CCOC(=O)c1c(C)[nH]c(C(=O)OCC(=O)Nc2sccc2C(N)=O)c1C
inactive: Potency [1] | Potency [2] | Potency [3] | Potency [4] | Potency [5]

Cc1ccccc1NC(=O)CN1C(=O)N/C(=C\c2ccccc2OCc2ccc(C(=O)O)cc2)C1=O
active: Potency [3] 53.6 µM
inactive: Potency [1] | Potency [2] | Potency [4] | Potency [5]

CCOc1ccc(C=NNc2ccc(S(=O)(=O)Nc3ccccc3C(=O)O)cc2[N+](=O)[O-])cc1
inactive: Potency [1] | activation [2] -0.564% [at 17.1 µM, percent relative to cAMP agonist control] | Potency [3] | activity change, negative = inhibition [4] 6.79% [at 30.8 µM] | activation [5] 21.3% [at 30.8 µM]
